Measurements published in publication PMC5540273 (PLoS ONE, 2017).

How the values were obtained:
Details in all cases: concentration: 1 μM, replicates: in singlicate; n = 1
[1] = tested on: RIPK2
[2] = tested on: RIPK4
[3] = tested on: RIPK5
[4] = tested on: ROCK1
[5] = tested on: ROCK2
[6] = tested on: ROS1
[7] = tested on: RPS6KA4(Kin.Dom.1-N-terminal)
[8] = tested on: RPS6KA4(Kin.Dom.2-C-terminal)
[9] = tested on: RPS6KA5(Kin.Dom.1-N-terminal)
[10] = tested on: RPS6KA5(Kin.Dom.2-C-terminal)
[11] = tested on: T1, RSK1(Kin.Dom.1-N-terminal)
T1 construct: gene RPS6KA1

[12] = tested on: T2, RSK1(Kin.Dom.2-C-terminal)
T2 construct: gene RPS6KA1

[13] = tested on: T3, RSK2(Kin.Dom.1-N-terminal)
T3 construct: gene RPS6KA3

[14] = tested on: T4, RSK2(Kin.Dom.2-C-terminal)
T4 construct: gene RPS6KA3

[15] = tested on: T5, RSK3(Kin.Dom.1-N-terminal)
T5 construct: gene RPS6KA2

[16] = tested on: T6, RSK3(Kin.Dom.2-C-terminal)
T6 construct: gene RPS6KA2

[17] = tested on: T7, RSK4(Kin.Dom.1-N-terminal)
T7 construct: gene RPS6KA6

[18] = tested on: T8, RSK4(Kin.Dom.2-C-terminal)
T8 construct: gene RPS6KA6

[19] = tested on: S6K1
[20] = tested on: SBK1
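Further: KINOMEscan kinase panel screen.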

| Structure (SMILES) | %Inh [1] [%] | %Inh [2] [%] | %Inh [3] [%] | %Inh [4] [%] | %Inh [5] [%] | %Inh [6] [%] | %Inh [7] [%] | %Inh [8] [%] | %Inh [9] [%] | %Inh [10] [%] | %Inh [11] [%] | %Inh [12] [%] | %Inh [13] [%] | %Inh [14] [%] | %Inh [15] [%] | %Inh [16] [%] | %Inh [17] [%] | %Inh [18] [%] | %Inh [19] [%] | %Inh [20] [%] |
| --- | --- | --- | --- | --- | --- | --- | --- | --- | --- | --- | --- | --- | --- | --- | --- | --- | --- | --- | --- | --- |
| Cc1ccccc1COc1cc(-n2cnc3cc(Cl)ccc32)sc1C(N)=O [GW813349] | 12 | 15 | 0 | 8 | 6 | 0 | 10 | 22 | 0 | 5 | 16 | 0 | 2 | 49 | 5 | 0 | 0 | 42 | 8 | 0 |
| Cc1nc(N(C)[C@H]2CN(C(=O)CC#N)CC[C@H]2C)c2cc[nH]c2n1 | 0 | 17 | 17 | 2 | 0 | 0 | 0 | 10 | 0 | 9 | 12 | 0 | 0 | 0 | 12 | 12 | 4 | 4 | 0 | 0 |
| O=C(Nc1ccc2c(c1)OCO2)NC1CCN(c2ccnc(NCc3ccc(F)cc3)n2)CC1 [GSK1379859] | 10 | 0 | 10 | 74 | 47 | 0 | 13 | 0 | 9 | 0 | 1 | 0 | 3 | 99.5 | 0 | 0 | 0 | 0 | 8 | 11 |
| Cc1c(Cn2c(C)nn3c(=O)cc(N4CCO[C@H](C)C4)nc23)cccc1C(F)(F)F [GSK2373690] | 4 | 0 | 0 | 7 | 0 | 4 | 16 | 0 | 27 | 15 | 49 | 0 | 9 | 0 | 22 | 0 | 0 | 0 | 9 | 28 |
| Nc1nc(-c2ccccc2F)c(-c2ccnc3ccccc23)s1 [GW560459] | 98 | 0 | 0 | 14 | 24 | 4 | 3 | 0 | 10 | 1 | 0 | 35 | 6 | 95.6 | 0 | 1 | 0 | 89 | 0 | 6 |
| Nc1nc(N)c2nc(-c3ccccc3)[nH]c2n1 [SKF-12778] | 10 | 66 | 0 | 26 | 24 | 10 | 11 | 0 | 9 | 0 | 0 | 0 | 9 | 9 | 18 | 0 | 15 | 1 | 8 | 10 |
| COc1ccc(-c2coc3ccc(-c4nnc(SCc5cccc(C#N)c5)o4)cc23)cc1 | 12 | 16 | 12 | 0 | 24 | 18 | 0 | 13 | 29 | 0 | 16 | 24 | 9 | 0 | 16 | 18 | 26 | 24 | 2 | 0 |
| O=C1NC(=O)C(c2ccccc2)=C1Nc1cccc(O)c1 [SB-390534] | 8 | 1 | 26 | 0 | 0 | 24 | 0 | 7 | 0 | 0 | 19 | 0 | 24 | 0 | 0 | 0 | 14 | 7 | 11 | 27 |
| CC(C)(C)c1ccc(C(=O)Nc2cn3cc(-c4ccccc4)ccc3n2)cc1 | 16 | 0 | 2 | 0 | 63 | 0 | 6 | 0 | 0 | 18 | 0 | 0 | 3 | 0 | 24 | 100 | 0 | 0 | 0 | 0 |
| CCC(=O)c1c(-c2ccccc2)c2cc(Cl)ccc2c(=O)n1Cc1cc(S(C)(=O)=O)n(CC(N)=O)n1 | 0 | 0 | 0 | 0 | 0 | 0 | 0 | 0 | 30 | 22 | 0 | 0 | 0 | 0 | 1 | 6 | 0 | 5 | 0 | 0 |
| COc1cc2ncn(-c3cc(OCc4ccc(S(C)(=O)=O)cc4)c(C(N)=O)s3)c2cc1OC [GW869979] | 0 | 35 | 3 | 45 | 32 | 0 | 0 | 38 | 0 | 14 | 1 | 0 | 26 | 0 | 0 | 7 | 27 | 6 | 19 | 37 |
